# In all, about 5,500 compounds went through this assay and about 2,000 (36%) were called active. Inconclusive results (about 18%) are left out. The list shows a part of the results. Values without a mark were called inactive. Cut-off read from the data, not from the text of the source: active = normalized growth mostly below about 0.91 (no sharp cut-off); inconclusive = no clear call, values can overlap the other calls; inactive = mostly above about 0.92.
# Assay: chemical genetic growth profiling, strain panel (AID 1159580);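 note: tested at 20 µM; growth read once vehicle control cultures reached saturation at 30 °C; 1 = growth at the plate median or of vehicle wells; lower values mean less growth of the strain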
# Settings: S. cerevisiae deletion strains, growth OD
compound,measurement,setting,value
CC1CCc2c(sc3ncnc(Sc4ccccc4)c23)C1 (stereo unspecified),normalized growth,"locus YAR019C, strain CDC15, hits give low values",0.992
same,normalized growth,"locus YBL105C, strain PKC1, hits give low values",0.972
same,normalized growth,"locus YBR135W, strain CKS1, hits give low values",0.979
same,normalized growth,"locus YBR136W, strain MEC1, hits give low values",0.978
same,normalized growth,"locus YBR160W, strain CDC28, hits give low values",0.983
same,normalized growth,"locus YDL017W, strain CDC7, hits give low values",0.981
same,normalized growth,"locus YDL028C, strain MPS1, hits give low values",0.978
same,normalized growth,"locus YDL101C, strain DUN1, hits give low values",0.978
same,normalized growth,"locus YDL108W, strain KIN28, hits give low values",0.976
same,normalized growth,"locus YDL132W, strain cdc53, hits give low values",0.977
same,normalized growth,"locus YDL214C, strain PRR2, hits give low values",0.945
same,normalized growth,"locus YDR052C, strain DBF4, hits give low values",0.98
same,normalized growth,"locus YDR054C, strain cdc34, hits give low values",0.981
same,normalized growth,"locus YDR226W, strain ADK1, hits give low values",0.979
same,normalized growth,"locus YDR477W, strain SNF1, hits give low values",0.952
same,normalized growth,"locus YER123W, strain YCK3, hits give low values",0.926
same,normalized growth,"locus YER133W, strain GLC7, hits give low values",0.956
same,normalized growth,"locus YFL009W, strain cdc4, hits give low values",0.983
same,normalized growth,"locus YFL029C, strain CAK1, hits give low values",0.987
same,normalized growth,"locus YFR003C, strain YPI1, hits give low values",0.977
same,normalized growth,"locus YFR019W, strain FAB1, hits give low values",0.966
same,normalized growth,"locus YFR028C, strain CDC14, hits give low values",0.975
same,normalized growth,"locus YGR040W, strain KSS1, hits give low values",0.937
same,normalized growth,"locus YGR052W, strain FMP48, hits give low values",1
same,normalized growth,"locus YGR092W, strain DBF2, hits give low values",0.991
same,normalized growth,"locus YHR030C, strain SLT2, hits give low values",1.19 [resistant] (active)
same,normalized growth,"locus YHR079C, strain IRE1, hits give low values",1.11
same,normalized growth,"locus YHR082C, strain KSP1, hits give low values",1.06
same,normalized growth,"locus YHR205W, strain SCH9, hits give low values",0.992
same,normalized growth,"locus YIL147C, strain SLN1, hits give low values",0.977
same,normalized growth,"locus YJL095W, strain BCK1, hits give low values",0.996
same,normalized growth,"locus YJL128C, strain PBS2, hits give low values",0.94
same,normalized growth,"locus YJL157C, strain FAR1, hits give low values",0.962
same,normalized growth,"locus YJR016C, strain ILV3, hits give low values",0.984
same,normalized growth,"locus YJR066W, strain TOR1 (second series), hits give low values",0.948
same,normalized growth,"locus YJR066W, strain TOR1, hits give low values",1.09
same,normalized growth,"locus YKL048C, strain ELM1, hits give low values",0.966
same,normalized growth,"locus YKL067W, strain YNK1, hits give low values",0.948
same,normalized growth,"locus YKL101W, strain HSL1, hits give low values",0.931
same,normalized growth,"locus YKL193C, strain SDS22, hits give low values",0.983
same,normalized growth,"locus YKL203C, strain TOR2, hits give low values",1.04
same,normalized growth,"locus YLR113W, strain HOG1, hits give low values",0.886
same,normalized growth,"locus YLR133W, strain CKI1, hits give low values",0.946
same,normalized growth,"locus YLR403W, strain SFP1, hits give low values",0.968
same,normalized growth,"locus YML070W, strain DAK1, hits give low values",0.936
same,normalized growth,"locus YMR001C, strain CDC5, hits give low values",0.984
same,normalized growth,"locus YMR205C, strain PFK2 (second series), hits give low values",0.95
same,normalized growth,"locus YMR277W, strain FCP1, hits give low values",0.98
same,normalized growth,"locus YNL006W, strain LST8, hits give low values",0.99
same,normalized growth,"locus YNL020C, strain ARK1, hits give low values",0.943
same,normalized growth,"locus YNL161W, strain CBK1, hits give low values",0.98
same,normalized growth,"locus YNL183C, strain NPR1, hits give low values",1.03
same,normalized growth,"locus YNL207W, strain RIO2, hits give low values",0.976
same,normalized growth,"locus YNL222W, strain SSU72, hits give low values",0.989
same,normalized growth,"locus YNL307C, strain MCK1 (second series), hits give low values",0.969
same,normalized growth,"locus YOL078W, strain AVO1, hits give low values",0.976
same,normalized growth,"locus YOL136C, strain PFK27, hits give low values",0.913
same,normalized growth,"locus YOR061W, strain CKA2, hits give low values",0.935
same,normalized growth,"locus YOR119C, strain RIO1, hits give low values",1.02
same,normalized growth,"locus YOR231W, strain MKK1, hits give low values",0.925
same,normalized growth,"locus YOR329C, strain SCD5, hits give low values",0.983
same,normalized growth,"locus YPL031C, strain PHO85, hits give low values",0.945
same,normalized growth,"locus YPL153C, strain RAD53, hits give low values",0.941
same,normalized growth,"locus YPL204W, strain HRR25, hits give low values",0.92
same,normalized growth,"locus YPL209C, strain IPL1, hits give low values",0.982
same,normalized growth,"locus YPL256C, strain CLN2, hits give low values",1.02
same,normalized growth,"locus YPR025C, strain CCL1, hits give low values",0.982
same,normalized growth,"locus YPR106W, strain ISR1, hits give low values",0.984
same,normalized growth,"locus YPR111W, strain DBF20, hits give low values",0.96
same,normalized growth,"strain NNK1, hits give low values",0.981
same,normalized growth,"strain TSCII, hits give low values",0.979
